# Bioassay records: PubChem, several laboratories
# Hits are enriched below; roughly 3.7% of the tested compounds scored in any of these assays.
# FadD28 binding – inhibitors of Mycobacterium tuberculosis FadD28 bisubstrate binding | inhibition, % at 12.5 µM | 360,000 compounds, 0.22% hits | FadD28 bisubstrate probe binding, fluorescence polarization; in the data active means inhibition above about 8.5%, passing the limit was not always enough
# Mtb betalactam – beta-lactam sensitization of Mtb H37Rv; M. tuberculosis H37Rv growth with meropenem, percent inhibition; inhibition, % at 25 µM; 330,000 compounds, 0.27% hits; call rule not given here;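 further: growth measured after seven days incubation then overnight dye step; 0% = bacteria only wells and 100% = bacteria with antibiotic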
# Mtb FBA inh – Mtb fructose-bisphosphate aldolase inhibition. P9WQA3. purified M. tuberculosis FBA, fluorescence read-out. inhibition, % at 1 µM. 360,000 compounds, 2.3% hits. AID 588726; in the data active means inhibition above about 27%;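 further: 0% = vehicle and 100% = reference inhibitor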
# Rv3671c inh – inhibits the M. tuberculosis serine protease Rv3671c; 320,000 compounds, 0.048% hits; P9WHR9; inhibition, % at 5.96 µM; in the data active means inhibition above about 38%;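 further: extracellular domain of Rv3671c used as enzyme; 0% = enzyme with DMSO and 100% = no enzyme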
# Target sequence (P9WHR9 whole entry, looked up, the tested form may be a part): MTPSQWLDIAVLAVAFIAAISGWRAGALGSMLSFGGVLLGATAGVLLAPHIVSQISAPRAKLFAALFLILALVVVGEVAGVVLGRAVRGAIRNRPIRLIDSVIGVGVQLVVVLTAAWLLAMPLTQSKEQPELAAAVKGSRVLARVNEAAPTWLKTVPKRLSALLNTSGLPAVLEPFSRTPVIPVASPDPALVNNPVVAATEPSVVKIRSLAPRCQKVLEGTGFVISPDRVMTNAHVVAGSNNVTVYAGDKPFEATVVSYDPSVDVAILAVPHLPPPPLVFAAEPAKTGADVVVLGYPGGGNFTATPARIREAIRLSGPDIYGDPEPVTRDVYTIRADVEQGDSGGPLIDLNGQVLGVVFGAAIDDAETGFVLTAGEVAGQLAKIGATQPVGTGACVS
# GDH-TPI inh – inhibits GDH-TPI coupling enzymes, artifact for Mtb FBA screen; 360,000 compounds, 1.2% hits; GDH-TPI coupled enzyme counterscreen, NADH absorbance; inhibition, % at 4.8 µM; in the data active means inhibition above about 30%;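 further: 0% = DMSO wells and 100% = wells lacking the enzyme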
# UGM FP inh – inhibitors of M. tuberculosis UDP-galactopyranose mutase. P9WIQ1. purified UGM, fluorescence polarization probe displacement. inhibition, % at 10 µM. 320,000 compounds, 0.06% hits; in the data active means inhibition above about 10%, passing the limit was not always enough
# Starred values were filed as active, the others as inactive; · = not tested or not shown; + = active, no number.
SMILES,FadD28 binding,Mtb betalactam,Mtb FBA inh,Rv3671c inh,GDH-TPI inh,UGM FP inh
COc1cccc(-c2cnc3c(NC(C)=O)cc(-c4cccc(C(=O)NCCO)c4)cn23)c1,-9,·,-1,·,8,·
Cc1cc(=O)oc2c3c(cc(OCC(=O)N4CCC[C@H]4C(=O)O)c12)OC(C)(C)CC3,-3,-2,+,1,26,2
Cc1ccc(C)c(SCC(=O)OC/C(O)=C(\C#N)c2nc3ccccc3[nH]2)c1,-2,·,2,·,10,·
COc1ccc(OC)c(C=NNC(=O)c2ccc(NS(=O)(=O)c3cccs3)cc2)c1,0,-1,16,-13,39*,1
CCCCC(C)Sc1nc2c([nH]1)c(=S)n(C)c(=O)n2C (stereo not drawn),-1,·,-3,·,31*,·
C(=C\c1ccccc1)/CN1CCN(C(c2ccnc3ccccc23)c2nnnn2C2CCCC2)CC1 (stereo not drawn),-1,·,0,·,·,·
Cc1cc(C)n2nc(-c3ccco3)nc2n1,1,5,124*,3,4,1
CC1(C)CC(NC(=O)c2ccc(F)cc2)CC(C)(C)N1,-3,·,-1,·,-2,·
Nc1ccc(C(=O)N/N=C2\CCCc3c2[nH]c2ccccc32)cc1,4,-3,12,-1,62*,3
COc1cc(-c2cc(C(=O)Nc3ccc(N4CCOCC4)cc3)c3ccccc3n2)cc(OC)c1OC,-2,-4,-2,6,42*,-2
O=C1NC(=O)N(c2ccccc2)C(=O)/C1=C/c1coc2ccc(O)cc2c1=O,-1,-3,-1,-2,31*,3
NC(=O)C1CCCN1Cc1ccc2c(c1)OCO2 (stereo not drawn),0,·,5,·,5,·
CCCc1cc(=O)oc2c(C)c(OCC(=O)N3C[C@H]4C[C@@H](C3)c3cccc(=O)n3C4)ccc12,1,-3,9,3,21,-2
NC(=S)N/N=C/c1ccccc1O,-2,91,5,-2,15,4
CCOC(=O)C1CCN(c2ncnc3c2[nH]c2cccc(OC)c23)CC1,-2,-21,125*,-6,27,3
COCCNc1nc(NCCCN2CCCC2=O)c2sc(-c3ccccc3)cc2n1,-11,·,16,·,31*,·
CC(=O)c1ccc(NC(=O)c2ccc([N+](=O)[O-])o2)cc1,0,100,-1,·,28,-3
COc1cccc(C2C3=C(CC(C)(C)CC3=O)Nc3cc4c(cc32)OCO4)c1 (stereo not drawn),4,8,15,3,25,3
O=C(Nc1ccc2nc(-c3ccc(Br)o3)[nH]c2c1)c1cccs1,-7,4,1,-9,32*,2
Oc1ccc(C=NNc2nc3ccccc3s2)c(O)c1,6,·,-1,·,32*,·
CC(C)(C)c1ccc(OCCOc2ccc(C(C)(C)C)cc2NC=O)c(NC=O)c1,0,3,-1,-24,4,1
O=C(O)c1ccc(/C=N/NC(=O)c2ccc(NS(=O)(=O)c3cccs3)cc2)cc1,-4,3,2,-8,74*,0
C=CCn1c(/N=C/c2ccc(N(C)C)cc2)nc2ccccc21,1,-5,-3,1,28,0
O=C(c1cccc(S(=O)(=O)NCc2ccccc2)c1)N1CCN(c2ccccc2Cl)CC1,0,·,-3,·,2,·
CCOC(=O)c1cn2nc(Oc3ccccc3)ccc2n1,-2,-7,6,2,-5,-2
SMILES,FadD28 binding,Mtb betalactam,Mtb FBA inh,Rv3671c inh,GDH-TPI inh,UGM FP inh
CN(C)c1ccc(/C=N/NC(=O)c2ccc3nc[nH]c3c2)cc1,3,3,-1,-3,56*,-5
O=C(NNC(=O)c1ccccc1O)c1ccc(S(=O)(=O)Nc2ccccc2)cc1,-1,6,3,12,10,-1
COc1cc([N+](=O)[O-])cc(/C=C2/SC(=S)N(Cc3ccccc3)C2=O)c1O,47*,11,-4,-148,18,-7
Cc1cccc(NC(=O)CSCC(=O)NCc2cccc(C(F)(F)F)c2)c1,-6,-7,0,-5,-12,0
COc1ccc(C(=O)N/C(=C\c2ccc(Cl)cc2)C(=O)NCc2ccncc2)cc1,-6,·,-2,·,-12,·
CCOC(=O)C(/C=C(\C#N)C(=O)OCC)=C(/N)N1CCN(c2ccc(Cl)cc2)CC1,0,100,-1,2,59*,-1
OC[C@@H]1CN(Cc2ccc(Cl)cc2)C[C@H](n2cnc3c(NC4CCC4)ncnc32)O1,-3,·,0,·,-1,·
COc1cccc(NS(=O)(=O)c2ccc3c(c2)C2C=CCC2C(c2ccc(C(=O)O)cc2)N3)c1 (stereo not drawn),22*,-10,-3,20,8,3
CN(Cc1ccccc1)C(=O)COC(=O)Cc1ccc(Cl)cc1,-6,15,-3,-1,1,-2
CS(=O)(=O)Nc1ccc(C2=NN(C(=O)c3ccco3)C(c3cccc(F)c3)C2)cc1 (stereo not drawn),-3,3,3,-13,31*,1
C(=N\n1cnnc1)/c1ccc(N2CCOCC2)s1,-1,0,8,-2,11,0
CC[n+]1c(/C=C/N(C)c2ccccc2)oc2ccc(Cl)cc21,2,-6,-5,-19,46*,2
Fc1ccc(C[n+]2c(-c3ccccc3)cc(-c3ccccc3)cc2-c2ccccc2)cc1,·,94,·,-3,·,1
O=C(NCC(=O)N1CCN(c2cccc(Cl)c2)CC1)c1ccc(Br)o1,-1,-3,3,11,1,-1
C=CCSc1nnc(-c2ccccc2N=Cc2c(C)[nH]n(-c3ccccc3)c2=O)c(=O)[nH]1,-2,62,0,1,43*,1
CCn1c(=NC(=O)c2ccco2)sc2cccc(F)c21,-2,62,3,-10,51*,-1
O=C(Cc1cc(=O)oc2cc(O)ccc12)NC(Cc1ccc(Cl)cc1)C(=O)O (stereo not drawn),0,39,+,4,7,1
COc1cc(/C=N/n2nnnc2Nc2ccccc2)cc(OC)c1OC,-8,0,-2,-15,34*,0
Cc1cccc(C)c1C(O)c1ncc(-c2cccc(C(F)(F)F)c2)[nH]1 (stereo not drawn),-3,·,-1,·,-2,·
COc1ccc(/C=N/NC(=O)c2cccc([N+](=O)[O-])c2)c2ccccc12,-3,8,3,0,-1,2
O=C(CN1C(=O)NC2(CCc3ccccc32)C1=O)NCc1ccc(Cl)cc1 (stereo not drawn),-1,-7,1,7,0,-4
CCOCCCNC(=O)/C(C#N)=C/c1ccc([N+](=O)[O-])o1,-1,100,1,-37,46*,0
Nc1nc(N=Nc2ccc(O)cc2)cc(=O)[nH]1,-1,·,-21,·,20,·
